In PubChem BioAssay (NCATS):
Inconclusive results are not listed. Active and inactive are the calls of the source. The call rests on the fitted dose curve; in most records, active means well fitted curve in the direction sought with a large enough effect; inconclusive means small, poorly fitted or top-dose-only effect, or another doubt; inactive means no such curve, though single readings can be large; an effect the other way counts as inactive or inconclusive.

How the values were obtained:
NIH3T3 [1] = assay: Cytotoxic Profiling of Annotated Libraries Using Quantitative High-Throughput Screening (AID 1296008); details: Five cell lines viability, CellTiter-Glo ATP luminescence, 48-72 h; max response: stronger effect = lower value; further: nearly all actives have a fitted effect of over 60% in size; further: potency means the concentration at half of the fitted maximal effect
Method in brief: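 Cells exposed to compounds for 48 or 72 hr at 37 degrees Celsius. Viability read as ATP-coupled luminescence with CellTiter-Glo after 10 min at room temperature.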

HEK293T [2] = assay: qHTS assay to identify novel small-molecules to repurpose for Merkel cell carcinoma treatment (AID 1296009); details: MCC and control cell lines, CellTiter-Glo viability, 72 h; at 44.8 µM (top of the series) unless noted; further: nearly all actives have a fitted effect of over 60% in size
Method in brief: (§1)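 CellTiter-Glo luminescence after 72 hr compound exposure at 37 degree celsius gave cell viability. Libraries NPC and MIPE were run as 8- and 11-point dose responses; RLUs normalized to DMSO (negative) and no-cell (cytotoxicity) controls.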

MCC-13 = assay: as above; details: MCC and control cell lines, CellTiter-Glo viability, 72 h; series mostly up to 46 µM
Method in brief: as §1

MCC-26 = assay: as above; details: MCC and control cell lines, CellTiter-Glo viability, 72 h; series mostly up to 46 µM
Method in brief: as §1

MKL-1 = assay: as above; details: MCC and control cell lines, CellTiter-Glo viability, 72 h; series mostly up to 46 µM
Method in brief: as §1

MKL-2 = assay: as above; details: MCC and control cell lines, CellTiter-Glo viability, 72 h; series mostly up to 46 µM
Method in brief: as §1

NIH3T3 [3] = assay: as above; details: MCC and control cell lines, CellTiter-Glo viability, 72 h; at 44.8 µM (top of the series) unless noted
Method in brief: as §1

UISO = assay: as above; details: MCC and control cell lines, CellTiter-Glo viability, 72 h; series mostly up to 46 µM
Method in brief: as §1

WaGa = assay: as above; details: MCC and control cell lines, CellTiter-Glo viability, 72 h; series mostly up to 46 µM
Method in brief: as §1

C33A = assay: Primary qHTS to identify gynecologic anti-cancer compounds using libraries of approved drugs and bioactive compounds (AID 1345084); details: Gynecologic cancer cell panel viability, ATPlite luminescence, 48 h; series mostly up to 57.5 µM; further: nearly all actives have a fitted effect of over 55% in size
Method in brief: (§2)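 48 h compound exposure at 37 C, 5% CO2; five-point qHTS. ATPlite luminescence readout of cell ATP.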

CAOV3 = assay: as above; details: Gynecologic cancer cell panel viability, ATPlite luminescence, 48 h; series mostly up to 57.5 µM
Method in brief: as §2

CASKI = assay: as above; details: Gynecologic cancer cell panel viability, ATPlite luminescence, 48 h; series mostly up to 57.5 µM
Method in brief: as §2

Es-2 = assay: as above; details: Gynecologic cancer cell panel viability, ATPlite luminescence, 48 h; series mostly up to 57.5 µM
Method in brief: as §2

HeLa = assay: as above; details: Gynecologic cancer cell panel viability, ATPlite luminescence, 48 h; series mostly up to 57.5 µM
Method in brief: as §2

Hek293T [4] = assay: as above; details: Gynecologic cancer cell panel viability, ATPlite luminescence, 48 h, control line for the selectivity index; series mostly up to 57.5 µM
Method in brief: as §2

JEG-3 = assay: as above; details: Gynecologic cancer cell panel viability, ATPlite luminescence, 48 h; series mostly up to 57.5 µM
Method in brief: as §2

OV90 = assay: as above; details: Gynecologic cancer cell panel viability, ATPlite luminescence, 48 h; series mostly up to 57.5 µM
Method in brief: as §2

PA-1 = assay: as above; details: Gynecologic cancer cell panel viability, ATPlite luminescence, 48 h; series mostly up to 57.5 µM
Method in brief: as §2

SKOV3 = assay: as above; details: Gynecologic cancer cell panel viability, ATPlite luminescence, 48 h; series mostly up to 57.5 µM
Method in brief: as §2

HACAT = assay: qHTS assay to identify novel small-molecules to repurpose for Merkel cell carcinoma treatment (AID 1296009); details: MCC and control cell lines, CellTiter-Glo viability, 72 h; at 44.8 µM (top of the series) unless noted; further: nearly all actives have a fitted effect of over 60% in size
Method in brief: as §1
On the % scale 0 is the no-effect control and ±100 the full control effect.

CCOc1ccccc1OCC1CNCCO1 (configuration not stated)
inactive: outcome (NIH3T3 [1]) | outcome (HEK293T [2]) | Potency (MCC-13) | Potency (MCC-26) | Potency (MKL-1) | Potency (MKL-2) | outcome (NIH3T3 [3]) | Potency (UISO) | Potency (WaGa) | Potency (C33A) | Potency (CAOV3) | Potency (CASKI) | Potency (Es-2) | Potency (HeLa) | Potency (Hek293T [4]) | Potency (JEG-3) | Potency (OV90) | Potency (PA-1) | Potency (SKOV3)

Cc1[nH]cnc1-c1ccc(Cl)cc1
inactive: outcome (NIH3T3 [1]) | outcome (HEK293T [2]) | Potency (MCC-13) | Potency (MCC-26) | Potency (MKL-1) | Potency (MKL-2) | outcome (NIH3T3 [3]) | Potency (UISO) | Potency (WaGa) | Potency (C33A) | Potency (CAOV3) | Potency (CASKI) | Potency (Es-2) | Potency (HeLa) | Potency (Hek293T [4]) | Potency (JEG-3) | Potency (OV90) | Potency (PA-1) | Potency (SKOV3)

CCN1CCCC1CN (configuration not stated)
inactive: max response (NIH3T3 [1]) -1.87% | outcome (HEK293T [2]) | Potency (MCC-13) | Potency (MCC-26) | Potency (MKL-1) | Potency (MKL-2) | Potency (UISO) | Potency (WaGa) | Potency (C33A) | Potency (CAOV3) | Potency (CASKI) | Potency (Es-2) | Potency (HeLa) | Potency (Hek293T [4]) | Potency (JEG-3) | Potency (OV90) | Potency (PA-1) | Potency (SKOV3)

O=C(O)Cn1c(=O)n(Cc2ccc(Br)cc2F)c(=O)c2ccc(Cl)cc21
inactive: outcome (NIH3T3 [1]) | outcome (HEK293T [2]) | Potency (MCC-13) | Potency (MCC-26) | Potency (MKL-1) | Potency (MKL-2) | outcome (NIH3T3 [3]) | Potency (UISO) | Potency (WaGa) | Potency (C33A) | Potency (CAOV3) | Potency (CASKI) | Potency (Es-2) | Potency (HeLa) | Potency (Hek293T [4]) | Potency (JEG-3) | Potency (OV90) | Potency (PA-1) | Potency (SKOV3)

NS(=O)(=O)c1cc2c(cc1Cl)CN(C1CCCCC1)C2=O
inactive: max response (NIH3T3 [1]) 4.87% | outcome (HEK293T [2]) | Potency (MCC-13) | Potency (MCC-26) | Potency (MKL-1) | Potency (MKL-2) | Potency (UISO) | Potency (WaGa) | Potency (C33A) | Potency (CAOV3) | Potency (CASKI) | Potency (Es-2) | Potency (HeLa) | Potency (Hek293T [4]) | Potency (JEG-3) | Potency (OV90) | Potency (PA-1) | Potency (SKOV3)

COc1cc2c(cc1OC)CN(C(=O)[C@H](C)N[C@@H](CCc1ccccc1)C(=O)O)[C@H](C(=O)O)C2
inactive: max response (NIH3T3 [1]) -7.08% | outcome (HEK293T [2]) | Potency (MCC-13) | Potency (MCC-26) | Potency (MKL-1) | Potency (MKL-2) | Potency (UISO) | Potency (WaGa) | Potency (C33A) | Potency (CAOV3) | Potency (CASKI) | Potency (Es-2) | Potency (HeLa) | Potency (Hek293T [4]) | Potency (JEG-3) | Potency (OV90) | Potency (PA-1) | Potency (SKOV3)

CCOC(=O)O[C@]1(C(=O)OCCl)CC[C@H]2[C@@H]3CCC4=CC(=O)C=C[C@]4(C)[C@H]3[C@@H](O)C[C@@]21C
inactive: outcome (NIH3T3 [1]) | outcome (HEK293T [2]) | Potency (MCC-13) | Potency (MCC-26) | Potency (MKL-1) | Potency (MKL-2) | outcome (NIH3T3 [3]) | Potency (UISO) | Potency (WaGa) | Potency (C33A) | Potency (CASKI) | Potency (Es-2) | Potency (HeLa) | Potency (Hek293T [4]) | Potency (JEG-3) | Potency (OV90) | Potency (PA-1)

C1N2CN3CN1CN(C2)C3
inactive: max response (NIH3T3 [1]) -2.39% | outcome (HEK293T [2]) | Potency (MCC-13) | Potency (MCC-26) | Potency (MKL-1) | Potency (MKL-2) | Potency (UISO) | Potency (WaGa) | Potency (C33A) | Potency (CAOV3) | Potency (CASKI) | Potency (Es-2) | Potency (HeLa) | Potency (Hek293T [4]) | Potency (JEG-3) | Potency (OV90) | Potency (PA-1) | Potency (SKOV3)

COc1cc(/C=C/C(N)=O)cc(OC)c1OC
inactive: outcome (NIH3T3 [1]) | outcome (HEK293T [2]) | Potency (MCC-13) | Potency (MCC-26) | Potency (MKL-1) | Potency (MKL-2) | outcome (NIH3T3 [3]) | Potency (UISO) | Potency (WaGa) | Potency (C33A) | Potency (CAOV3) | Potency (CASKI) | Potency (Es-2) | Potency (HeLa) | Potency (Hek293T [4]) | Potency (JEG-3) | Potency (OV90) | Potency (PA-1) | Potency (SKOV3)

CC(C)N(CCC(=O)c1ccc2ccccc2c1)Cc1ccccc1
active: Potency (NIH3T3 [1]) 10.3 µM
inactive: outcome (HACAT) inactive; activator | Potency (C33A) | Potency (CAOV3) | Potency (CASKI) | Potency (Es-2) | Potency (HeLa) | Potency (Hek293T [4]) | Potency (JEG-3) | Potency (OV90) | Potency (PA-1) | Potency (SKOV3)

O=C(CO)[C@@H](O)[C@H](O)[C@@H](O)CO
inactive: outcome (NIH3T3 [1]) | outcome (HEK293T [2]) | Potency (MCC-13) | Potency (MCC-26) | Potency (MKL-1) | Potency (MKL-2) | outcome (NIH3T3 [3]) | Potency (UISO) | Potency (WaGa) | Potency (C33A) | Potency (CAOV3) | Potency (CASKI) | Potency (Es-2) | Potency (HeLa) | Potency (Hek293T [4]) | Potency (JEG-3) | Potency (OV90) | Potency (PA-1)

CC(C)C(=O)OCc1cccc(OC(=O)[C@@H]2N3C(=O)[C@@H](NC(=O)Cc4ccccc4)[C@H]3SC2(C)C)c1
inactive: max response (NIH3T3 [1]) 4.46% | outcome (HEK293T [2]) | Potency (MCC-13) | Potency (MCC-26) | Potency (MKL-1) | Potency (MKL-2) | Potency (UISO) | Potency (WaGa) | Potency (C33A) | Potency (CAOV3) | Potency (CASKI) | Potency (Es-2) | Potency (HeLa) | Potency (Hek293T [4]) | Potency (JEG-3) | Potency (OV90) | Potency (PA-1) | Potency (SKOV3)

CNC(=O)c1cnn(-c2nc(N)c3ncn([C@@H]4O[C@H](CO)[C@@H](O)[C@H]4O)c3n2)c1
inactive: max response (NIH3T3 [1]) -3.79% | outcome (HEK293T [2]) | Potency (MCC-13) | Potency (MCC-26) | Potency (MKL-1) | Potency (MKL-2) | Potency (UISO) | Potency (WaGa) | Potency (C33A) | Potency (CAOV3) | Potency (CASKI) | Potency (Es-2) | Potency (HeLa) | Potency (Hek293T [4]) | Potency (JEG-3) | Potency (OV90) | Potency (PA-1) | Potency (SKOV3)

O=C1CC2(CCCC2)CC(=O)N1CCNCC1COc2ccccc2O1 (configuration not stated)
inactive: max response (NIH3T3 [1]) -7.46% | outcome (HEK293T [2]) | Potency (MCC-13) | Potency (MCC-26) | Potency (MKL-1) | Potency (MKL-2) | Potency (UISO) | Potency (WaGa) | Potency (C33A) | Potency (CAOV3) | Potency (CASKI) | Potency (Es-2) | Potency (HeLa) | Potency (Hek293T [4]) | Potency (JEG-3) | Potency (OV90) | Potency (PA-1) | Potency (SKOV3)

Cc1ccc(C(=O)Oc2ccc(C(O)CNC(C)(C)C)cc2OC(=O)c2ccc(C)cc2)cc1 (configuration not stated)
inactive: outcome (NIH3T3 [1]) | outcome (HACAT) | Potency (MCC-13) | Potency (MCC-26) | outcome (NIH3T3 [3]) | Potency (UISO) | Potency (C33A) | Potency (CASKI) | Potency (Es-2) | Potency (HeLa) | Potency (Hek293T [4]) | Potency (JEG-3) | Potency (PA-1)
